Bioassay records deposited in PubChem by several laboratories.
This is a sample that favours compounds with a hit; in the whole collection about 8.7% have one here.
Cav32 inh: human Cav3.2 channel inhibition, primary screen. Cav3.2-expressing cells, Fluo-4 calcium fluorescence FDSS; active compounds read low. AID 449739. B-score at 10 µM. 100,000 tested, 4% active;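 active = single-dose well whose peak fluorescence ratio is a statistical outlier from its plate by either plate-standardised score or position-corrected B-score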
Smad3 inh: blocks human Smad3 binding to FoxH1 peptide; P84022; TR-FRET Smad3/Dy647-FoxH1 peptide binding, europium anti-His; inhibition, % at 25 µM; 88,000 tested, 0.29% active; AID 630;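 active = compounds that reduce the energy-transfer binding signal between the protein and its labelled peptide by more than half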;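 note: 0% = Smad3 plus labelled peptide maximal FRET and 100% = peptide-only background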
TNAP act mid DEA: activators of human TNAP at intermediate phosphate acceptor. purified TNAP, CDP-star luminescence, 100 mM DEA, 30 min; active compounds read high; scale: 0 levamisole-inhibited, 1 vehicle-only enzyme. activation factor at 20 µM. 64,000 tested, under 10 active;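 active = activation factor of at least 2 at 20 µM, relative to controls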
PostGolgi yeast: growth inhibition of a yeast mutant, post-Golgi transport screen; 98,000 tested, 0.9% active; inhibition, % at 10 µM; post-Golgi transport phenotypic cell assay;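 note: yeast cells grown in 1536-well plates; yeast grown about 18 h at 30C before absorbance read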
DAT uptake mod: changed human dopamine transporter uptake under cocaine IC80; LLC-PK1 hDAT cells, [14C]-dopamine uptake with cocaine IC80; actives deviate in either direction; Q01959; 110,000 tested, 1.3% active; B-score at 10 µM; AID 449768;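 active = Z score or B-score, a plate-position-corrected score, falls beyond the plate's 99.7% confidence bounds, in either direction; inactive = both scores lie inside the 99.7% bounds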;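 note: scored against the spread of the other compound wells on the same plate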
Target sequence (Q01959 whole entry, looked up): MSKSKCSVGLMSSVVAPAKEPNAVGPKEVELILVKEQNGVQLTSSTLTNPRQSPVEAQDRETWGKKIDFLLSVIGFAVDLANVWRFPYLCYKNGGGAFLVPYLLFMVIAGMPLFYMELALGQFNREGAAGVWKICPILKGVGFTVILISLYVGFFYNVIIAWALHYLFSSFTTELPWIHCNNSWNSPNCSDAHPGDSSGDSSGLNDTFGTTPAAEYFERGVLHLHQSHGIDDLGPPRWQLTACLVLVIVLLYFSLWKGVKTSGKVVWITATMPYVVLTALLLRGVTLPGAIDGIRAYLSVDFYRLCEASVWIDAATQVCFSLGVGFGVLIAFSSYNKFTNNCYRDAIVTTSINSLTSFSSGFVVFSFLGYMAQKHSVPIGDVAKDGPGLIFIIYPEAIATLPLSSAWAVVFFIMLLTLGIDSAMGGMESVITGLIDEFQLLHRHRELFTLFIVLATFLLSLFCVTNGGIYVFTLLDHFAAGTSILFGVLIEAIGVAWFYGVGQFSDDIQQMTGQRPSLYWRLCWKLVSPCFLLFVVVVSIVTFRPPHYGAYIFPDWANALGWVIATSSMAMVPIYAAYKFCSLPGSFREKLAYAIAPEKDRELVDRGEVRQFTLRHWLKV
PostGolgi ctrl: inhibits growth of the yeast control strain. inhibition, % at 10 µM. 98,000 tested, 5% active. efflux-deficient yeast background strain, growth absorbance A615, 16 h
Active calls of the source: *; / = no result shown. Cut-off read from the data, not from the text of the source, unless noted: active = inhibition above about 30%; inactive = the rest.

SMILES | Cav32 inh | Smad3 inh | TNAP act mid DEA | PostGolgi yeast | DAT uptake mod | PostGolgi ctrl
N/C(Cc1ccc(Cl)cc1)=N\OC(=O)c1cccc2ccccc12 | -3.18 | -4.5 | / | 82.5* | 0.136 | 104.3*
COc1ccc(C(=O)c2coc3ccc(O)c(CN4CCOCC4)c23)cc1 | -1.67 | / | 1.1 | 0.5 | 3.46* | -6.2
Cc1cccc(N2CC(C(=O)OCC(=O)c3ccc(OC(=O)c4cccs4)cc3)CC2=O)c1C (configuration not stated) | -0.107 | / | / | -6.5 | -0.347 | 11.1
O=C(CSCc1cnn(-c2ccccc2)c1-n1cccc1)NCc1cccs1 | -6.28* | 4.2 | 1 | 0.7 | 0.182 | 7.8
COc1nnc(OC)c2ccccc12 | -0.0072 | / | 1 | -6.3 | -0.193 | 7.7
C=CCn1c(N)nc2ccccc21 | 0.0202 | / | 0.8 | -1.1 | -2.58* | -1.7
COc1ccc(NC(=O)C2=C(C)C(=O)OC23CCC(C)CC3)cc1Cl (configuration not stated) | -1.53 | -9.4 | / | -8.3 | -0.81 | 16.2
C=CCOc1c(Br)cc(CNc2nccs2)cc1OC | -7.88* | 5.4 | / | / | 0.0188 | /
Cc1cc(OCC(F)(F)C(F)(F)C(F)(F)C(F)(F)C(F)(F)C(F)F)nc(N)n1 | -0.206 | 8.9 | / | 37.0* | -0.00722 | 2.8
COC(=O)c1ccc(-c2sc3nc(N4CCOCC4)c4c(c3c2N)CCCC4)o1 | -3.01 | 6.1 | 0.8 | 7.8 | 0.0258 | 5.8
CC(Oc1ccccc1)C(=O)NC1CCN(Cc2ccccc2)CC1 (configuration not stated) | 0.441 | 6.3 | 0.9 | 20.0 | 0.0969 | 7.6
Nc1c(-c2ccccc2)nc(Cl)nc1-c1ccccc1 | 0.134 | / | / | 0.6 | 0.11 | 4.0
CCC(SC1=N/C(=C/c2ccccc2OC)C(=O)N1c1ccccc1)C(=O)Nc1cc(C)on1 (configuration not stated) | -4.84* | / | / | 2.3 | -0.00463 | 5.5
Cc1ccc(C(=O)Oc2ccccc2N2C(=O)C3CCC(C)CC3C2=O)cc1 (configuration not stated) | -3.27 | / | / | -5.2 | 0.0736 | 22.2
Cc1nn(C)c(C)c1/C=N/NC(=O)c1csc2ccccc12 | 0.361 | / | / | -7.6 | 0.454 | -2.2
Cc1nn(C)c(C)c1S(=O)(=O)N(CC(=O)N1CCc2ccccc2C1)c1ccc(C(C)C)cc1 | -4.8* | 7.8 | / | 1.4 | 1.87 | 4.0
CCOC(=O)N1CCC(NC(=O)c2cccc3c2C(=O)N(c2ccc(OC)cc2)C3)CC1 | 1.39 | 10.2 | 0.9 | -1.5 | 1.28 | 37.5*
CC(C)c1nnc(NC(=O)CSc2ncn[nH]2)s1 | 0.00618 | -12.6 | 1 | -2.2 | -0.641 | -0.9
N=C(N)S[C@@H]1c2ccccc2-c2cc([N+](=O)[O-])ccc21 | / | 68.7* | / | / | / | /
Cc1ccc(O)c(-c2cc(C(F)(F)C(F)F)[nH]n2)c1 | -2.62 | 12.8 | 1.1 | 11.6 | -0.0445 | 16.9
O=C(c1ccc(C(=O)N2CCCCCC2)cc1)N1CCCCCC1 | 0.515 | 2.4 | / | / | 1.08 | /
CCOC(=O)N1CCC(NC(=O)CSCc2cnn(-c3ccccc3)c2-n2cccc2)CC1 | -0.0212 | / | 1 | 9.2 | 3.19* | 2.6
O=C(N/N=C\c1cc(Br)cs1)C1COc2ccccc2O1 (configuration not stated) | -1.43 | 8.4 | / | 7.4 | -0.0902 | 37.4*
Cc1cc2cc(CN(Cc3ccco3)C(=O)C3CCCCC3)c(=O)[nH]c2cc1C | -9.29* | 5.1 | 0.8 | -0.2 | 0.144 | 9.8
CCc1nc2ccccc2c(C(=O)OCC(=O)Nc2ccc(S(=O)(=O)N3CCOCC3)cc2)c1C | -0.322 | 6.3 | 1 | -6.1 | 1.34 | 29.4
SMILES | Cav32 inh | Smad3 inh | TNAP act mid DEA | PostGolgi yeast | DAT uptake mod | PostGolgi ctrl
O=C(CCCn1c(=S)[nH]c2cc3c(cc2c1=O)OCO3)N1CCN(c2ccc(F)cc2)CC1 | -4.34 | 1.7 | 0.9 | -1.8 | 0.207 | 8.1
COC(=O)C1=C(C)NC2=C(C(=O)CC(C)(C)C2)C1c1cccc(C)n1 (configuration not stated) | 1.25 | / | 1 | 2.9 | -0.556 | 8.6
COc1cccc(C2/C(=C(\O)c3ccc4c(c3)OCCO4)C(=O)C(=O)N2CCCN(C)C)c1OC (configuration not stated) | / | 15.7 | 0.9 | / | / | /
Cc1cc2cc(C(c3nnnn3Cc3ccco3)N3CCc4ccccc4C3)c(=O)[nH]c2cc1C (configuration not stated) | 0.339 | 25.5 | 0.9 | 12.0 | 3.87* | 23.1
CCc1ccc(C2=NN(c3ccc(S(N)(=O)=O)cc3)C(c3ccc(F)cc3)C2)cc1 (configuration not stated) | -0.299 | / | / | 17.7 | 0.212 | 90.5*
CC(=O)Nc1ccc(Nc2ncnc3c2cnn3-c2ccc(C)cc2C)cc1 | 0.771 | -7.3 | / | 2.2 | 0.973 | -2.1
Cn1cccc1Cc1nnc(SCC(=O)NC2CCCC2)n1-c1ccc(F)cc1 | 1.08 | 3.9 | 0.9 | 8.0 | -0.521 | 4.5
